# Legend:
# Format in all cases: functional
# Plasmodium falciparum [1] = assay: GSK_TCMDC: Inhibition of Plasmodium falciparum 3D7 in whole red blood cells, using parasite LDH activity as an index of growth. Test compounds present at 2uM
# Plasmodium falciparum [2] = assay: GSK_TCMDC: Inhibition of Plasmodium falciparum Dd2 in whole red blood cells, using parasite LDH activity as an index of growth. Test compounds present at 2uM
# HepG2 = assay: GSK_TCMDC: Percent inhibition of human HepG2 cell line. Test compounds present at 10uM.
compound,measurement,setting,value
CCCC[C@@H](C(=O)NCc1ccccc1C(F)(F)F)N1C(=O)CCC1C(=O)Nc1ccc([N+](=O)[O-])cc1 (some centres undefined),Inhibition,Plasmodium falciparum [1],94%
same,Inhibition,Plasmodium falciparum [2],2%
same,Inhibition,HepG2,7%
COc1cc2nc(NCC3CCN(C(=O)c4ccc(-c5ccc(C(=O)N(C)C)cc5C)cc4)CC3)nc(N)c2cc1OC,Inhibition,Plasmodium falciparum [1],100%
same,Inhibition,Plasmodium falciparum [2],34%
same,Inhibition,HepG2,2%
CN(CCCCCN1CCC(NC(=O)Nc2ccc(C(F)(F)F)cc2)C1)C(=O)/C=C/c1ccc(Cl)c(Cl)c1 (centres undefined),Inhibition,Plasmodium falciparum [1],100%
same,Inhibition,Plasmodium falciparum [2],11%
same,Inhibition,HepG2,28%
O=C(Nc1ccc(Cl)cc1)Nc1nc2cc([N+](=O)[O-])ccc2[nH]1,Inhibition,Plasmodium falciparum [1],100%
same,Inhibition,Plasmodium falciparum [2],6%
same,Inhibition,HepG2,0%
COc1c(C2CCN(CCCCNC(=O)c3ccc(-c4ccc(Cl)cc4)cn3)CC2)ccc2c1CCCC2,Inhibition,Plasmodium falciparum [1],93%
same,Inhibition,Plasmodium falciparum [2],14%
same,Inhibition,HepG2,100%
Oc1ccc2[nH]c(-c3cccc(F)c3)nc2c1CN1CCC(N2CCCC2)CC1,Inhibition,Plasmodium falciparum [1],100%
same,Inhibition,Plasmodium falciparum [2],54%
same,Inhibition,HepG2,0%
COc1ccc2c(NN=Cc3ccccn3)ccnc2c1,Inhibition,Plasmodium falciparum [1],100%
same,Inhibition,Plasmodium falciparum [2],96%
same,Inhibition,HepG2,14%
O=C(Nc1ccsc1)Nc1cccc(-c2cccc(-c3nc4cc(F)ccc4[nH]3)c2)c1,Inhibition,Plasmodium falciparum [1],100%
same,Inhibition,Plasmodium falciparum [2],41%
same,Inhibition,HepG2,46%
Cc1ccccc1OCC(O)CN1CCC(C2CCN(CC(O)COc3ccccc3C)CC2)CC1 (centres undefined),Inhibition,Plasmodium falciparum [1],100%
same,Inhibition,Plasmodium falciparum [2],51%
same,Inhibition,HepG2,12%
O=C(Nc1ccc(OC(F)(F)F)cc1)NC1CCN(c2ccnc3ccccc23)CC1.O=C(O)C(F)(F)F,Inhibition,Plasmodium falciparum [1],100%
same,Inhibition,Plasmodium falciparum [2],40%
same,Inhibition,HepG2,40%
N#Cc1ccc(N2CCN(Cc3cccc(-c4ccc(-c5nc6cc(C(F)(F)F)ccc6[nH]5)cc4)c3)CC2)nc1.O=C(O)C(F)(F)F,Inhibition,Plasmodium falciparum [1],100%
same,Inhibition,Plasmodium falciparum [2],81%
same,Inhibition,HepG2,39%
COc1ccc(NC(=O)Nc2ccc(Nc3nc(C)cc(N4CCCC4)n3)cc2)cc1,Inhibition,Plasmodium falciparum [1],100%
same,Inhibition,Plasmodium falciparum [2],100%
same,Inhibition,HepG2,14%
CCOC(=O)c1ccc(NC(=O)NNC(=O)c2ccc(CCN3CCC(c4nc(COCC(F)(F)F)c(-c5ccc(F)cc5)o4)CC3)cc2)cc1,Inhibition,Plasmodium falciparum [1],100%
same,Inhibition,Plasmodium falciparum [2],67%
same,Inhibition,HepG2,10%
CC(C)(C)c1ccccc1OC(=O)c1ccccc1,Inhibition,Plasmodium falciparum [1],95%
same,Inhibition,Plasmodium falciparum [2],2%
same,Inhibition,HepG2,0%
CCOC(=O)C(C(C)=O)C(c1ccccc1)C(C(C)=O)C(=O)OCC (centres undefined),Inhibition,Plasmodium falciparum [1],95%
same,Inhibition,Plasmodium falciparum [2],14%
same,Inhibition,HepG2,6%
COc1c(C2CCN(CCCCNC(=O)c3ccc(-c4ccc(NC(=O)C(F)(F)F)cc4)cc3)CC2)ccc2c1CCCC2,Inhibition,Plasmodium falciparum [1],86%
same,Inhibition,Plasmodium falciparum [2],33%
same,Inhibition,HepG2,95%
O=C(NC1CCC(N2CCC(c3ccccc3C(F)(F)F)CC2)CC1)c1cc2ccccc2[nH]1 (centres undefined),Inhibition,Plasmodium falciparum [1],100%
same,Inhibition,Plasmodium falciparum [2],98%
same,Inhibition,HepG2,80%
Oc1ccc(-c2cncc(NCc3ccc(F)c(F)c3)c2)cc1,Inhibition,Plasmodium falciparum [1],95%
same,Inhibition,Plasmodium falciparum [2],80%
same,Inhibition,HepG2,0%
Cc1ccc(O)cc1C[C@@H]1C(=O)CC[C@@]2(C)[C@H]1CC[C@]2(C)O,Inhibition,Plasmodium falciparum [1],96%
same,Inhibition,Plasmodium falciparum [2],0%
same,Inhibition,HepG2,4%
O=C(Nc1cc(C(F)(F)F)cc(C(F)(F)F)c1)Nc1ccc(Cl)c(Cl)c1,Inhibition,Plasmodium falciparum [1],100%
same,Inhibition,Plasmodium falciparum [2],100%
same,Inhibition,HepG2,58%
CC(=O)Nc1ccc(C(=O)Nc2cccc(-c3ccc(-c4nc5ccccc5[nH]4)cc3)c2)cn1,Inhibition,Plasmodium falciparum [1],100%
same,Inhibition,Plasmodium falciparum [2],93%
same,Inhibition,HepG2,12%
Cc1nc2c(-n3cc(Cn4ccnc4)c4ccccc43)ncnc2n1-c1ccc(Cl)cc1Cl,Inhibition,Plasmodium falciparum [1],89%
same,Inhibition,Plasmodium falciparum [2],29%
same,Inhibition,HepG2,16%
CC(Cc1ccc(CN2CCN(Cc3ccccc3)CC2)cc1)NCC(O)c1cccc(C(F)(F)F)c1.Cl (centres undefined),Inhibition,Plasmodium falciparum [1],97%
same,Inhibition,Plasmodium falciparum [2],98%
same,Inhibition,HepG2,51%
O=C(O)C(F)(F)F.O=C1CCCN1CCCNCc1ccc(-c2ccc(-c3nc4cc(C(F)(F)F)ccc4[nH]3)s2)cc1,Inhibition,Plasmodium falciparum [1],100%
same,Inhibition,Plasmodium falciparum [2],96%
same,Inhibition,HepG2,9%
O=C(Cc1cccc2ccccc12)NC1CCN(c2ccnc3cc(Cl)ccc23)C1.O=C(O)C(F)(F)F (centres undefined),Inhibition,Plasmodium falciparum [1],82%
same,Inhibition,Plasmodium falciparum [2],97%
same,Inhibition,HepG2,13%
CNC(=O)c1cnc(Nc2ccc(N3CCN(C)CC3)cc2)nc1Nc1ccccc1OC.O=C(O)C(F)(F)F,Inhibition,Plasmodium falciparum [1],100%
same,Inhibition,Plasmodium falciparum [2],84%
same,Inhibition,HepG2,8%
CCNc1cc(C(=O)N[C@@H](Cc2ccccc2)[C@H](O)CNCCc2ccccc2)cc(N2CCCC2=O)c1.O=C(O)C(F)(F)F,Inhibition,Plasmodium falciparum [1],92%
same,Inhibition,Plasmodium falciparum [2],46%
same,Inhibition,HepG2,0%
Oc1ccc(-c2cc(-c3ccc(O)cc3)nc(-c3ccccc3)n2)cc1,Inhibition,Plasmodium falciparum [1],96%
same,Inhibition,Plasmodium falciparum [2],97%
same,Inhibition,HepG2,0%
Cl.O=C(c1cccc(COc2ccc3c(c2)CCN(C2CCCC2)CC3)c1)N1CCN(c2ccncc2)CC1,Inhibition,Plasmodium falciparum [1],100%
same,Inhibition,Plasmodium falciparum [2],35%
same,Inhibition,HepG2,49%
O=C(O)c1cccc2c(-c3ccncc3)cccc12,Inhibition,Plasmodium falciparum [1],97%
same,Inhibition,Plasmodium falciparum [2],1%
same,Inhibition,HepG2,29%
CCOC(=O)C(NC(=O)Cc1ccccc1)C(C)C (centres undefined),Inhibition,Plasmodium falciparum [1],96%
same,Inhibition,Plasmodium falciparum [2],98%
same,Inhibition,HepG2,39%
Fc1cccc(Nc2nc(NCc3ccc(Cl)c(Cl)c3)nc(Nc3cccc(F)c3)n2)c1,Inhibition,Plasmodium falciparum [1],99%
same,Inhibition,Plasmodium falciparum [2],7%
same,Inhibition,HepG2,0%
O=C(n1c(-c2cc3ccccc3n2C(=O)C(F)(F)F)cc2ccccc21)C(F)(F)F,Inhibition,Plasmodium falciparum [1],94%
same,Inhibition,Plasmodium falciparum [2],80%
same,Inhibition,HepG2,30%
Cn1cnc2c(Nc3ccncc3)nc(-c3ccc4ccccc4c3)nc21,Inhibition,Plasmodium falciparum [1],96%
same,Inhibition,Plasmodium falciparum [2],66%
same,Inhibition,HepG2,55%
CCCCCCCCS(=O)(=O)NCCCC1CCN(CCCCCNC(=O)C=Cc2ccc(Cl)c(Cl)c2)CC1,Inhibition,Plasmodium falciparum [1],91%
same,Inhibition,Plasmodium falciparum [2],26%
same,Inhibition,HepG2,100%
Cl.c1ccc2c(Nc3ccc(Cc4ccc(Nc5c6ccccc6nc6ccccc56)cc4)cc3)c3ccccc3nc2c1,Inhibition,Plasmodium falciparum [1],100%
same,Inhibition,Plasmodium falciparum [2],100%
same,Inhibition,HepG2,93%
O=C(CCc1c[nH]cn1)Nc1cccc(-c2ccc(-c3nc4ccccc4[nH]3)s2)c1,Inhibition,Plasmodium falciparum [1],92%
same,Inhibition,Plasmodium falciparum [2],37%
same,Inhibition,HepG2,11%
Cc1ccc2c(OCCN3CCC(Cc4ccc5c(c4)NC(=O)CO5)CC3)cc(F)cc2n1.Cl,Inhibition,Plasmodium falciparum [1],89%
same,Inhibition,Plasmodium falciparum [2],21%
same,Inhibition,HepG2,24%
COc1cccc(Nc2nc(C)cc(Nc3cccc(C#N)c3)n2)c1,Inhibition,Plasmodium falciparum [1],100%
same,Inhibition,Plasmodium falciparum [2],92%
same,Inhibition,HepG2,0%
CCOC(=O)CCCOc1cc(Cc2cnc(N)nc2N)cc(OC)c1OC,Inhibition,Plasmodium falciparum [1],97%
same,Inhibition,Plasmodium falciparum [2],3%
same,Inhibition,HepG2,12%
Cc1ccc(-c2nc(N3CCN(C(=O)c4ccco4)CC3)c3ccccc3n2)cc1,Inhibition,Plasmodium falciparum [1],90%
same,Inhibition,Plasmodium falciparum [2],75%
same,Inhibition,HepG2,0%
Cc1ccc(C)c2sc(N3CCN(C(=O)c4ccc([N+](=O)[O-])o4)CC3)nc12,Inhibition,Plasmodium falciparum [1],96%
same,Inhibition,Plasmodium falciparum [2],89%
same,Inhibition,HepG2,0%
Cc1cnccc1/C=C/c1cccc(OCCCN2CCc3ccc(S(C)(=O)=O)cc3CC2)c1,Inhibition,Plasmodium falciparum [1],92%
same,Inhibition,Plasmodium falciparum [2],72%
same,Inhibition,HepG2,1%
Nc1c2ccccc2nc2ccc(-c3ccccc3)cc12,Inhibition,Plasmodium falciparum [1],100%
same,Inhibition,Plasmodium falciparum [2],99%
same,Inhibition,HepG2,100%
Cc1c(-c2ccc3c(c2)C(NCCCN2CCCCC2)CC3)cnc(N)c1C.Cl (centres undefined),Inhibition,Plasmodium falciparum [1],97%
same,Inhibition,Plasmodium falciparum [2],3%
same,Inhibition,HepG2,4%
O=S(=O)(Nc1cccc(CCN2CCC(N3CCCCC3)CC2)c1)c1cccc2cccnc12,Inhibition,Plasmodium falciparum [1],98%
same,Inhibition,Plasmodium falciparum [2],17%
same,Inhibition,HepG2,0%
COc1cccc(-c2cc(C(F)(F)F)n3ncc(C(=O)Nc4cc(C)ccc4O)c3n2)c1,Inhibition,Plasmodium falciparum [1],98%
same,Inhibition,Plasmodium falciparum [2],99%
same,Inhibition,HepG2,0%
CCN(CC)CCNc1ccnc2[nH]c3ccc([N+](=O)[O-])cc3c12,Inhibition,Plasmodium falciparum [1],100%
same,Inhibition,Plasmodium falciparum [2],76%
same,Inhibition,HepG2,6%
COC(=O)c1cc(C(O)CNC(C)CCc2cccc(F)c2)ccc1O.Cl (centres undefined),Inhibition,Plasmodium falciparum [1],94%
same,Inhibition,Plasmodium falciparum [2],77%
same,Inhibition,HepG2,38%
CCCN1CCC(c2c[nH]c3ccc(NC(=O)Nc4cccc(Cl)c4Cl)cc23)CC1,Inhibition,Plasmodium falciparum [1],100%
same,Inhibition,Plasmodium falciparum [2],17%
same,Inhibition,HepG2,30%
O=C(CC(=O)C(F)(F)F)c1ccc2c(c1)OCO2,Inhibition,Plasmodium falciparum [1],96%
same,Inhibition,Plasmodium falciparum [2],0%
same,Inhibition,HepG2,44%
COc1ccc2c(c1)Nc1ccc(Cl)cc1C2N.O=S(=O)(O)O (centres undefined),Inhibition,Plasmodium falciparum [1],100%
same,Inhibition,Plasmodium falciparum [2],99%
same,Inhibition,HepG2,16%
O=C(NC(=O)c1ccccc1O)c1ccccc1O,Inhibition,Plasmodium falciparum [1],97%
same,Inhibition,Plasmodium falciparum [2],79%
same,Inhibition,HepG2,0%
C=C(C)Cn1cc(C2CCN(CCN3CCC(CNC(=O)c4ccc(-c5ccc(C#N)cc5)cc4)CC3)CC2)c2ccccc21,Inhibition,Plasmodium falciparum [1],99%
same,Inhibition,Plasmodium falciparum [2],94%
same,Inhibition,HepG2,64%
O=C(Nc1ccc2c(c1)CCC2)N[C@H]1CCN(Cc2ccc(OCCCN3CCCCC3)cc2)C1,Inhibition,Plasmodium falciparum [1],96%
same,Inhibition,Plasmodium falciparum [2],0%
same,Inhibition,HepG2,9%
Nc1ccnc(N2CCC(CCOc3ccnc4cc(Cl)ccc34)CC2)c1.O=C(O)C(F)(F)F,Inhibition,Plasmodium falciparum [1],100%
same,Inhibition,Plasmodium falciparum [2],99%
same,Inhibition,HepG2,34%
c1cncc(Oc2ccc(Nc3ccnc4cc(-c5cccc(CNCCN6CCOCC6)c5)ccc34)cc2)c1,Inhibition,Plasmodium falciparum [1],100%
same,Inhibition,Plasmodium falciparum [2],99%
same,Inhibition,HepG2,14%
O=C(c1cc(-c2ccccc2O)on1)N1CCN(C(c2ccccc2)c2ccccc2)CC1,Inhibition,Plasmodium falciparum [1],97%
same,Inhibition,Plasmodium falciparum [2],88%
same,Inhibition,HepG2,12%
O=C(c1cc(OC(F)(F)F)ccc1O)N1CCN(c2ccccc2)CC1,Inhibition,Plasmodium falciparum [1],88%
same,Inhibition,Plasmodium falciparum [2],1%
same,Inhibition,HepG2,0%
Cl.c1ccc(Oc2ccc(Nc3ccnc(Nc4ccc5cn[nH]c5c4)n3)cc2)cc1,Inhibition,Plasmodium falciparum [1],94%
same,Inhibition,Plasmodium falciparum [2],33%
same,Inhibition,HepG2,6%
CN(C)[C@@H]1C(O)=C(C(N)=O)C(=O)[C@@]2(O)C(O)=C3C(=O)c4c(O)ccc(C#Cc5ccccn5)c4C[C@H]3C[C@@H]12.Cl,Inhibition,Plasmodium falciparum [1],92%
same,Inhibition,Plasmodium falciparum [2],75%
same,Inhibition,HepG2,17%
CCNc1cc(C(=O)N[C@@H](Cc2ccccc2)[C@H](O)CNCc2cccc(-n3ccnc3)c2)cc(N2CCCC2=O)c1.O=C(O)C(F)(F)F,Inhibition,Plasmodium falciparum [1],99%
same,Inhibition,Plasmodium falciparum [2],96%
same,Inhibition,HepG2,1%
CN(C(=O)c1ccc(Br)cc1)c1ccccc1[N+](=O)[O-],Inhibition,Plasmodium falciparum [1],96%
same,Inhibition,Plasmodium falciparum [2],0%
same,Inhibition,HepG2,3%

# — ChEMBL document CHEMBL1157539, “Thousands of chemical starting points for antimalarial lead identification” (Nature, 2010)
